Data as given in PubChem BioAssay AID1159580 (chemical genetic matrix, 2015).
Several values for one entry are separate records, joined by “and”; a condition that tells them apart may be missing. Identical values can stand only once. Screen size: about 5,500 compounds; about 2,000 (36%) were called active. Inconclusive results (about 18%) are left out. Cut-off read from the data, not from the text of the source: active = normalized growth mostly below about 0.91 (no sharp cut-off); inconclusive = no clear call, values can overlap the other calls; inactive = mostly above about 0.92. The list shows a part of the results.

Experiment: chemical genetic growth profiling, strain panel (AID 1159580);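 note: tested at 20 µM; growth read once vehicle control cultures reached saturation at 30 °C; 1 = growth at the plate median or of vehicle wells; lower values mean less growth of the strain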
Conditions: S. cerevisiae deletion strains, growth OD

Measured: normalized growth

NC(N)=NC(N)=Nc1ccccc1
inactive: locus YAL013W, strain DEP1, hits give low values 1.01 and 0.984 | locus YAL021C, strain ccr4, hits give low values 1 | locus YAL026C, strain drs2, hits give low values 0.998 | locus YAL030W, strain snc1, hits give low values 1.01 | locus YAL040C, strain CLN3, hits give low values 1.08 | locus YBL061C, strain skt5, hits give low values 1 | locus YBR009C, strain hhf1, hits give low values 0.979 | locus YBR021W, strain FUR4, hits give low values 1.02 | locus YBR023C, strain chs3, hits give low values 1 | locus YBR171W, strain sec66, hits give low values 1 | locus YBR229C, strain ROT2, hits give low values 1.01 | locus YBR231C, strain swc5, hits give low values 0.987 | locus YBR279W, strain paf1, hits give low values 1 | locus YCL011C, strain gbp2, hits give low values 1 | locus YCL016C, strain dcc1, hits give low values 1 | locus YCL029C, strain bik1, hits give low values 0.995 | locus YCL061C, strain MRC1 (second series), hits give low values 1 | locus YCL061C, strain MRC1, hits give low values 0.993 | locus YCL069W, strain vba3, hits give low values 1 | locus YCR088W, strain abp1, hits give low values 1.01 | locus YDL005C, strain med2, hits give low values 0.998 | locus YDL035C, strain GPR1, hits give low values 1.01 | locus YDL040C, strain nat1, hits give low values 0.991 | locus YDL074C, strain BRE1, hits give low values 1.02 | locus YDL101C, strain DUN1, hits give low values 1.02 | locus YDL134C, strain PPH21, hits give low values 1.01 | locus YDL185W, strain tfp1, hits give low values 0.996 | locus YDL192W, strain arf1, hits give low values 0.998 | locus YDR001C, strain nth1, hits give low values 0.998 | locus YDR069C, strain doa4, hits give low values 0.995 | locus YDR101C, strain arx1, hits give low values 1.02 | locus YDR137W, strain rgp1, hits give low values 0.981 | locus YDR150W, strain NUM1, hits give low values 0.998 | locus YDR159W, strain sac3, hits give low values 0.961 | locus YDR162C, strain NBP2, hits give low values 1.01 | locus YDR195W, strain ref2 0.948 | locus YDR297W, strain sur2, hits give low values 0.999 | locus YDR318W, strain mcm21, hits give low values 0.992 | locus YDR334W, strain swr1, hits give low values 1 | locus YDR335W, strain msn5, hits give low values 1 | locus YDR363W, strain ESC2, hits give low values 1.02 | locus YDR388W, hits give low values 1 | locus YDR392W, strain spt3, hits give low values 0.903 | locus YDR502C, strain sam2, hits give low values 0.993 | locus YEL003W, strain gim4, hits give low values 0.998 | locus YEL037C, strain rad23, hits give low values 1.01 | locus YEL061C, strain CIN8 (second series), hits give low values 0.996 | locus YEL061C, strain CIN8, hits give low values 1.01 | locus YER002W, strain NOP16, hits give low values 1.03 | locus YER015W, strain faa2, hits give low values 0.998 | locus YER016W, strain bim1, hits give low values 0.999 | locus YER110C, hits give low values 0.986 | locus YER111C, strain swi4, hits give low values 0.996 | locus YER155C, strain BEM2 (second series), hits give low values 0.964 | locus YER155C, strain BEM2, hits give low values 1 | locus YER167W, strain BCK2, hits give low values 1.01 | locus YFR010W, strain ubp6, hits give low values 1.01 | locus YGL078C, strain dbp3, hits give low values 0.997 | locus YGL086W, strain mad1, hits give low values 0.997 | locus YGL167C, strain pmr1, hits give low values 0.993 | locus YGL173C, strain kem1, hits give low values 0.991 | locus YGL227W, strain vid30, hits give low values 0.997 | locus YGL240W, strain doc1, hits give low values 0.964 | locus YGL248W, strain PDE1, hits give low values 1.02 | locus YGL253W, strain hxk2, hits give low values 1.01 | locus YGR078C, strain PAC10, hits give low values 1.01 | locus YGR135W, strain pre9, hits give low values 0.995 | locus YGR229C, strain SMI1, hits give low values 0.985 | locus YGR252W, strain gcn5, hits give low values 0.993 | locus YHR013C, strain ard1, hits give low values 0.952 | locus YHR027C, strain rpn1, hits give low values 1 | locus YHR030C, strain SLT2, hits give low values 1.01 and 1 | locus YHR079C, strain IRE1 (second series), hits give low values 0.988 | locus YHR079C, strain IRE1, hits give low values 1 | locus YHR094C, strain hxt1, hits give low values 0.987 | locus YHR129C, strain ARP1, hits give low values 1.01 | locus YHR142W, strain chs7, hits give low values 1.03 | locus YHR200W, strain rpn10, hits give low values 0.997 | locus YIL066C, strain RNR3, hits give low values 1.02 | locus YIL073C, strain SPO22, hits give low values 0.989 | locus YIL125W, strain kgd1, hits give low values 0.988 | locus YIR030C, strain dcg1, hits give low values 0.996 | locus YJL092W, strain hpr5, hits give low values 1 | locus YJL095W, strain BCK1 (second series), hits give low values 1.01 | locus YJL095W, strain BCK1, hits give low values 1.03 and 0.993 | locus YJL115W, strain asf1, hits give low values 1 | locus YJL129C, strain trk1, hits give low values 1.02 | locus YJL134W, strain LCB3, hits give low values 1.01 | locus YJL154C, strain vps35, hits give low values 1.01 | locus YJL164C, strain tpk1, hits give low values 1 | locus YJL166W, strain qcr8, hits give low values 0.992 | locus YJL168C, strain set2, hits give low values 0.994 | locus YJL187C, strain SWE1 (second series), hits give low values 1.02 | locus YJL187C, strain SWE1, hits give low values 1 | locus YJR043C, strain POL32, hits give low values 1.01
